TrxR1 inh = qHTS Assay for Inhibitors of Mammalian Selenoprotein Thioredoxin Reductase 1 (TrxR1): qHTS | Thioredoxin reductase 1, cytoplasmic (Rattus norvegicus), O89049 | recombinant rTrxR1, NADPH fluorescence consumption, selenite substrate | Potency, µM (series often up to 114 µM), for the others: at the top dose activity change, negative = inhibition, most hits filed as inhibitors | actives 1% (n = 390,000) | AID 588453, 2011; note: potency is the fitted concentration of half-maximal effect; nearly all actives have a fitted effect of over 65% in size
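Rat TrxR1 (90 nM in the dispensed reagent) was pre-reduced with 400 uM NADPH for 5 min at room temperature, then incubated with compound for 15 min. After 400 uM selenite was added, NADPH fluorescence (Ex 340/Em 450 nm) was followed for 8 min.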
Pin1 inhibitor = qHTS Assay to Find Inhibitors of Pin1. Potency, µM (series often up to 115 µM), for the others: at the highest dose activity, negative = inhibition, most hits filed as inhibitors. actives 0.009% (n = 390,000). Peptidyl-prolyl cis-trans isomerase NIMA-interacting 1 (Homo sapiens), Q13526. Pin1 FP peptide displacement, HiFluor488, 10 min; active = well fitted inhibition curve with a large enough effect in the polarisation, with a control signal flat, not every such curve was filed as active; inconclusive = small, poorly fitted or top-dose-only effect, or effect the other way, or a change in a side signal; inactive = no such curve, though single readings can be large or run the other way; the % refers to the polarisation; note: potency is the fitted concentration of half-maximal effect
Giardia killer = Small Molecules that selectively kill Giardia lamblia: qHTS; Giardia lamblia trophozoite viability; activity change, % at 7.66 µM, hits read low; actives 0.15% (n = 340,000); in the data active = activity change below about -80%; inconclusive = between about -30% and that limit;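 note: parasites exposed to compound for two days anaerobically before the ATP read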
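ATP-content bioluminescence gauges trophozoite survival. Cells (100/well) receive compound and incubate anaerobically for 48 hrs at 37 deg C; detection reagent follows for 15-30 min at room temperature.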
GALK inh = qHTS Assay for Inhibitors of Human Galactokinase (GALK) | P51570 | Purified GALK, Kinase-Glo residual ATP luminescence | Potency, µM (doses to about 57.5 µM), for the others: at the highest dose activity change, negative = inhibition, hits mostly inhibitors | actives 0.007% (n = 270,000) | AID 1868, 2009; note: potency is the fitted concentration of half-maximal effect
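GALK at 5 nM final was combined with compound, 35 uM ATP and 100 uM galactose in HEPES pH8.0 with MgCl2 and DTT. The reaction ran one hour at room temperature before luminescent ATP detection.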
KAT2A inh = qHTS Assay for Inhibitors of GCN5L2; GCN5L2 HAT assay, ThioGlo1 CoA-SH fluorescence; Potency, µM (highest dose often 58.9 µM), for the others: at the highest dose activity change, negative = inhibition, most hits filed as inhibitors; actives 0.21% (n = 390,000); note: potency is the fitted concentration of half-maximal effect
Target sequence (Q92830 whole entry, looked up): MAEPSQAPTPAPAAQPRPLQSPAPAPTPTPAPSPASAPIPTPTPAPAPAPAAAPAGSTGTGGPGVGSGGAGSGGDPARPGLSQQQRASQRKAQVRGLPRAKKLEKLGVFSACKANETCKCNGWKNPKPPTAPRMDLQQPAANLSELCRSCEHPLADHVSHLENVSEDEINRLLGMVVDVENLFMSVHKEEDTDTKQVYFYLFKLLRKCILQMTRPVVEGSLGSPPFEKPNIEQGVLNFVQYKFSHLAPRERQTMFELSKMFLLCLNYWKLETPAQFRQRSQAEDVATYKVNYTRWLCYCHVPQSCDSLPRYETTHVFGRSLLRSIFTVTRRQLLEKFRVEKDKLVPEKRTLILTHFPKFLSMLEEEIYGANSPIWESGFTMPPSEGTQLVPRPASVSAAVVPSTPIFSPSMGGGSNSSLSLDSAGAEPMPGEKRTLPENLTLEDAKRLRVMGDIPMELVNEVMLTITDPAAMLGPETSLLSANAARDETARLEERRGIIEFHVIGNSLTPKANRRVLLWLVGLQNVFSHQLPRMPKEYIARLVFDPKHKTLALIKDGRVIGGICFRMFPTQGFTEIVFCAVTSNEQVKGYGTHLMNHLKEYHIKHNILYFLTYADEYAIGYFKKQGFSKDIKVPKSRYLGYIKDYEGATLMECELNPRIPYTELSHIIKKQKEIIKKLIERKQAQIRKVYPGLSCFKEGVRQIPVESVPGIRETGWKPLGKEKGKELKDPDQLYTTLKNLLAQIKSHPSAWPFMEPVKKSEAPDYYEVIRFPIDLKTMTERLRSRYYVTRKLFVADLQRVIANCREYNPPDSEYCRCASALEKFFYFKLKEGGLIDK
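ThioGlo1-coupled HAT assay: 20nM GCN5L2, 70uM acetyl-CoA, 75uM H3(1-25) peptide, pH 7.5. Fluorescence read at 340/540nm at start and after 20 min at room temperature.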
TrxR1 substrate = qHTS Assay for Substrates of Mammalian Selenoprotein Thioredoxin Reductase 1 (TrxR1): qHTS. Thioredoxin reductase 1, cytoplasmic (Rattus norvegicus), O89049. purified TrxR1 substrate turnover, NADPH consumption readout. Potency, µM (highest dose often 114 µM), inactives show at the top dose activity change, negative = substrate turnover. actives 0.01% (n = 390,000). AID 588456, 2011; note: potency is the fitted concentration of half-maximal effect; nearly all actives have a fitted effect of over 50% in size
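Rat TrxR1, dispensed at 90 nM, was prereduced with 400 uM NADPH (final) for 5 min at ~22 deg C, then incubated with compound 15 min before 400 uM selenite. A first-read NADPH fluorescence drop versus no-compound background flagged substrates.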
Numbers without * were called inactive; ! = not confirmed by another sample; [ ] = remark or other dose. A selection: hits, their analogues and other compounds. The true share with any hit is near 1.3%. Unless noted, calls come from the whole dose curve; as a rule, active = well fitted curve in the direction sought with a large enough effect; inconclusive = small, poorly fitted or top-dose-only effect, or another doubt; inactive = no such curve, though single readings can be large; an effect the other way counts as inactive or inconclusive. % is set by controls: 0 for no effect and ±100 for the full control effect.

`CCOc1ccc(C(=O)NC2CCCCCCC2)cc1` gave TrxR1 inh 15.7%[57.1 µM], Pin1 inhibitor -1.9%, Giardia killer -7.4 and TrxR1 substrate -15.0%[57.1 µM].
N#Cc1c(Cl)cccc1Oc1ccc([S+](=O)([O-])N2CCN([S+](=O)([O-])c3c(F)cccc3F)CC2)cc1 was read as Pin1 inhibitor 18.3%.
Screening COc1ccccc1C1C(C(=O)c2cc3ccccc3o2)=C(O)C(=O)N1CCN1CCOCC1 (stereo not given) returned TrxR1 inh 22.4µM*, Pin1 inhibitor 3.4%, Giardia killer 0.7, GALK inh 3.7%, KAT2A inh -8.8% and TrxR1 substrate -10.0%.
`Cc1ncc([N+](=O)[O-])n1CCOC(=O)C12CC3CC(CC(C3)C1)C2` gave TrxR1 inh 20.6%[57.1 µM], Pin1 inhibitor 10.7%, Giardia killer inconclusive, GALK inh -3.3%, KAT2A inh 1.4% and TrxR1 substrate -13.3%[57.1 µM].
Screening Cc1cc(N2CCOCC2)nc2ccc(NC(=S)NC(C)C)cc12 returned TrxR1 inh -13.5%, Pin1 inhibitor -0.6%, Giardia killer 23.1, GALK inh 2.2%, KAT2A inh 4.2% and TrxR1 substrate 10.5%.
For N[C@@H](CSS(=O)(=O)O)C(=O)O the results were KAT2A inh 35.5µM*!.
For O=S1(=O)CCOCCN1Cc1ccccc1 the results were TrxR1 inh -17.3%[57.1 µM], Pin1 inhibitor -10.8%, Giardia killer inconclusive, KAT2A inh -1.0% and TrxR1 substrate -3.4%[57.1 µM].
O=C(OCn1ncc(Cl)c(Cl)c1=O)c1cccc(C(F)(F)F)c1 was read as TrxR1 inh 15.8µM*, Pin1 inhibitor 0.1%, Giardia killer -6.8, GALK inh -6.4%, KAT2A inh -7.4% and TrxR1 substrate 2.6%.
For CCOc1ccc(CN(C)C(=O)CCNC(=O)c2ccco2)cc1 the results were TrxR1 inh 4.7%, Pin1 inhibitor -0.2%, Giardia killer -23.6, KAT2A inh -3.7% and TrxR1 substrate 4.5%.
Screening CCOC(=O)/C=C/C(=O)OCC(=O)Nc1cccc(Cl)c1Cl returned TrxR1 inh 14.1µM*, Pin1 inhibitor 2.4%, Giardia killer -2.4, GALK inh -0.2%, KAT2A inh -14.1% and TrxR1 substrate 1.1%.
CC(C)CCOc1ccc(Cn2c(=O)sc3ccccc32)cc1 was read as TrxR1 inh 17.1%, Pin1 inhibitor 19.4%, KAT2A inh -10.9% and TrxR1 substrate -2.8%.
For O=C(CCNc1ccc(F)cc1)c1cccc([N+](=O)[O-])c1 the results were TrxR1 inh 3.55µM*, Pin1 inhibitor -1.1%, Giardia killer 5.3, GALK inh 1.0%, KAT2A inh -17.9% and TrxR1 substrate 4.7%.
COc1cc(F)c(S(=O)(=O)N2CCCN(S(=O)(=O)c3ccc4c(c3)OCCO4)CC2)c(F)c1 was read as Pin1 inhibitor 18.0%.
`COc1ccc(OC)c(NS(=O)(=O)c2cc3c(cc2Cl)N(C(C)=O)CCO3)c1` gave TrxR1 inh 17.8µM*, Pin1 inhibitor inconclusive, KAT2A inh -11.4% and TrxR1 substrate 9.0%[11.4 µM].
For O=C1NC(=S)NC1=Cc1ccco1 the results were TrxR1 inh 7.94µM*, Pin1 inhibitor inconclusive, Giardia killer 1.4 and TrxR1 substrate -10.4%.
COc1ccccc1C(OC(=O)c1cccs1)C(=O)NCc1ccco1 (stereo not given) was read as TrxR1 inh 15.8µM*, Pin1 inhibitor 14.0%, Giardia killer 3.7, GALK inh 4.2%, KAT2A inh -1.2% and TrxR1 substrate 4.3%.
COc1ccc2cc(-c3cc(C(=O)OCC(=O)NC4CCS(=O)(=O)C4)c4ccccc4n3)ccc2c1 (stereo not given) was read as TrxR1 inh 26.4%, Pin1 inhibitor 36.1%, Giardia killer -87.8*, GALK inh 0.8%, KAT2A inh -27.0% and TrxR1 substrate 218.8%.
For CCOC(=O)C1=C(CN2CCN(c3cc(C)ccc3C)CC2)NC(=O)NC1c1ccc(Cl)cc1 (stereo not given) the results were TrxR1 inh 0.9%, Pin1 inhibitor 0.9%, KAT2A inh -16.8% and TrxR1 substrate -5.5%.
For CCCC[C@@H]1CCCO[C@@](C(=O)NCc2ccccc2)(C(F)(F)F)C1 the results were TrxR1 inh 16.8%, Pin1 inhibitor inconclusive, Giardia killer 26.1 and TrxR1 substrate -0.1%.
`O=C(COC(=O)c1ccc([N+](=O)[O-])o1)Nc1ccc(F)cc1` gave TrxR1 inh 25.1µM*, Pin1 inhibitor 1.1%, Giardia killer -10.9, KAT2A inh -2.2% and TrxR1 substrate 0.0%.
Screening CN(C)c1ccc(CNC(=O)c2ccc3c(c2)N(C)C(=O)C2CCCCN32)cc1 (stereo not given) returned TrxR1 inh -9.8%[57.1 µM], Pin1 inhibitor -0.1%, KAT2A inh -1.6% and TrxR1 substrate -6.5%[57.1 µM].
COc1cc(OC)c(NC(=O)c2noc3c2CSc2ccccc2-3)cc1Cl was read as TrxR1 inh 7.08µM*, Pin1 inhibitor 9.3%, KAT2A inh -9.1% and TrxR1 substrate -5.6%.
For COc1ccc(-c2ccc3ncnc(NCc4cccs4)c3c2)cc1 the results were Pin1 inhibitor 3.2%.
Screening Cc1cc2c(cc1C)N(C(=O)CCl)CCN2C(=O)CCl returned TrxR1 inh 1.12µM*, Pin1 inhibitor -21.1%, Giardia killer 5.0 and TrxR1 substrate 1.8%[57.1 µM].
Screening COc1ccc(C(=O)N2CCN(Cc3cc(OC)c(O)c(OC)c3)CC2)cc1OC returned TrxR1 inh 25.1µM*, Pin1 inhibitor -3.0%, Giardia killer -0.1, GALK inh 1.3%, KAT2A inh 0.1% and TrxR1 substrate 12.1%.
